# SNCA expr inh: SNCA gene expression inhibition. HEK-293 SNCA-luciferase knock-in, luminescence, 24 h. Potency, µM (top dose mostly 57.2 µM), for inactives: at the highest dose activity change, negative = inhibition, actives largely listed as inhibitors. 140,000 compounds, 0.17% hits. AID 1671194;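 further: potency means the concentration at half of the fitted maximal effect; plate controls were DMSO cells for no effect and cell-free wells for full effect; nearly all actives have a fitted effect of over 45% in size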
# SNCA viab count: reduces viability of HEK-293 SNCA reporter cells; 150,000 compounds, 0.12% hits; HEK-293-SNCA-luc viability, GF-AFC fluorescence, 24 h; Potency, µM (titrated, usually from 57.1 µM), for inactives: at the highest dose activity change, negative = cytotoxicity, usual class: cytotoxic;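 further: potency means the concentration at half of the fitted maximal effect; 0% = DMSO-treated cells and -100% = medium-only wells without cells; nearly all actives have a fitted effect of over 30% in size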
#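 Cytotoxicity counterscreen: after 24 h compound treatment of genome-edited SNCA-luciferase HEK-293 cells, live-cell protease substrate GF-AFC read by fluorescence after 30 min; activity scaled between DMSO (0%) and medium-only (-100%), curves Hill-fitted.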
# KDM5B inh: KDM5B demethylase inhibition; Potency, µM (series often up to 57.7 µM), actives largely listed as inhibitors; 220,000 compounds, 2.6% hits; AID 1347165; KDM5B demethylase, FDH-coupled NADH fluorescence (FDH is formaldehyde dehydrogenase); Q9UGL1; further: potency means the concentration at half of the fitted maximal effect; 0% is about no effect; nearly all actives have a fitted effect of over 70% in size
#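 KDM5BΔAP (200 nM final) in 50 mM HEPES pH 7.5, 0.01% Tween-20 was preincubated 10 min at RT with compound over a concentration range. Substrate mix (H3K4me3 12.5 µM, α-KG 25 µM, Fe²⁺, ascorbate, NAD⁺, FDH) was added, and NADH fluorescence change over 30 min gave dose-response curves.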
# IP6K1 inh: inhibitors of human IP6K1. Q92551. IP6K1 kinase, ADP-Glo luminescence, 2 h; active compounds read low. activity change, % (series mostly up to about 58 µM). 140,000 compounds, 0.81% hits; in the data active means activity change below about -25%; further: on the % scale 0 is the no-effect control and ±100 the full control effect
# Target sequence (Q92551 whole entry, looked up): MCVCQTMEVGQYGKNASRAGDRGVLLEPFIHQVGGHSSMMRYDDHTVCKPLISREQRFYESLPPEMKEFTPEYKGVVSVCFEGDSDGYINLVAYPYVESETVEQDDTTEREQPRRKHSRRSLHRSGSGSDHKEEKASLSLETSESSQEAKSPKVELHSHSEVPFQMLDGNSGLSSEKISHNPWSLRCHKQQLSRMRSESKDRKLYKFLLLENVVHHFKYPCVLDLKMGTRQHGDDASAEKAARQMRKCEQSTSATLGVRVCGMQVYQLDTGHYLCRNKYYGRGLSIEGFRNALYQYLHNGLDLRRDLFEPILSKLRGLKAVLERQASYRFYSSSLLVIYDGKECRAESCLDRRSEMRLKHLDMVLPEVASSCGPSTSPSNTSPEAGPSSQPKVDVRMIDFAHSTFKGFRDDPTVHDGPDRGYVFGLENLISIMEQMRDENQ
#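 ADP-Glo luminescence measures ADP made by human IP6K1 during a 2 h RT reaction with ATP/IP6 (mix at 1.3 mM/130 uM); top library doses 57.5 and 19.1 uM final.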
# An asterisk follows results filed as active; i = inactive; ? = inconclusive; . = not tested or not shown; [ ] = dose if it differs, or a comment. Most compounds without a hit are left out; they make up all but 3% or so of the library. Unless noted, the call rests on the fitted dose curve; in most records, active means well fitted curve in the direction sought with a large enough effect; inconclusive means small, poorly fitted or top-dose-only effect, or another doubt; inactive means no such curve, though single readings can be large; an effect the other way counts as inactive or inconclusive.
SMILES,SNCA expr inh,SNCA viab count,KDM5B inh,IP6K1 inh
O=C(c1ccc(F)cc1)N1C[C@@H]2C[C@H](C1)c1c(/C=C/c3ccc(Cl)cc3)ccc(=O)n1C2,-11%,-20%,32µM*,-1
CCOC(=O)[C@@H]1[C@H]2c3ccccc3N(C)C(=O)[C@H]2N(C(=O)NCc2ccccc2)[C@@H]1c1ccccc1,.,.,.,0
Cc1cccc(NC(=O)N[C@@H]2N=C(c3ccccc3)c3ccccc3N(C)C2=O)c1,.,6%,.,-18
COC(=O)N1CCN(C(=O)Cc2ccc(Cl)c(Cl)c2)[C@@H](CN2CCCC2)C1,.,1%,.,8
CS(=O)(=O)N1C[C@H]2CCN(Cc3ccc[nH]3)C[C@H]21,34%,2%[12.5 µM],14µM*,18
CN1C(=O)CO[C@H]2CN(Cc3ccccn3)C[C@H]21,25%[87.6 µM],-1%[87.6 µM],40µM*,2
N#Cc1ccc(C(=O)N2C[C@@H]3C[C@H](C2)c2c(-c4ccccc4F)ccc(=O)n2C3)cc1,7%[87.6 µM],0%[87.6 µM],?,18
COc1ccc2c(C)c(C(=O)N3CCC(C#N)(c4ccccc4)CC3)oc2c1,0%,0%,20µM*,0
CC(=O)OC1CC(O)C2(C)C(CC(OC(C)=O)C3(C)C2CCC2(C)C(c4ccoc4)C(=O)C4OC423)C1(C)C (centres undefined),.,-16%[23.9 µM],.,-1
C[C@@H]1CCC2[C@@H](C)C(=O)OC3O[C@@]4(C)CCC1[C@]32OO4 (some centres undefined),.,-8%,.,-14
CCOc1ccc(CN(CCc2ccc3c(c2)OCO3)Cc2ccc(C)cc2)cc1,0%,11%,?,-2
CSc1ccc(-c2ccc(=O)n3c2[C@@H]2C[C@@H](CN(S(C)(=O)=O)C2)C3)cc1,19%[87.6 µM],2%[87.6 µM],35µM*,-1
CCCN1CC[C@@H](CO)N(C)c2nc(C)ccc2C1,-15%[87.6 µM],4%[87.6 µM],?,25
O=C1CO[C@H]2CN(Cc3ncc[nH]3)C[C@H]2N1Cc1ccccn1,26%[87.6 µM],13%[87.6 µM],35µM*,2
O=c1c(-c2cccs2)ccc2n1C[C@H]1C[C@@H]2CN(Cc2cc3ccccc3o2)C1,-3%[87.6 µM],2%[87.6 µM],32µM*,6
CCc1cnc(N2CCC3(CC2)C(=O)Nc2cc(OC4CCCC4)c(OC)cc23)nc1,-19%[87.6 µM],8%[87.6 µM],35µM*,-22
CCOc1ccc(CN(CCc2ccc3c(c2)OCO3)Cc2cccc(Br)c2)cc1,17%,11%,?,-57*
CCOC(=O)[C@H]1CN(C(=O)/C=C/c2ccccc2)[C@]2(C)C(=O)N(CC3CC3)c3ccccc3[C@H]12,3%[25.6 µM],-8%[23.9 µM],.,-13
COc1cccc(-c2cnc3[nH]cc(CC(=O)N4CCN(C)CC4)c3c2)c1,-3%[87.6 µM],1%[87.6 µM],35µM*,-22
CCOC(=O)[C@H]1CN(C(=O)Nc2ccc3c(c2)OCO3)[C@]2(C)C(=O)N(CC3CC3)c3ccccc3[C@H]12,34%[25.6 µM],-3%[23.9 µM],.,7
Cn1ccc2ccc(C(=O)N3CCC(C#N)(c4ccccc4)CC3)cc21,-5%,-2%,?,0
COc1ncccc1-c1cnc2[nH]cc(CC(=O)N3CCN(C)CC3)c2c1,9%[87.6 µM],2%[87.6 µM],35µM*,-5
CC(C)OC(=O)c1ccnc2cc(C(OCCN3CCCCC3)c3ccccc3Cl)sc12 (centres undefined),.,30µM*,.,0
C=C(C)C(=O)O[C@H]1[C@@H]2[C@H](C)C(=O)O[C@@H]2C[C@@H](C)[C@@H]2C=CC(=O)[C@]21C,.,4.6µM*,.,-5
O=C(c1ccccc1)N1C[C@@H]2C[C@H](C1)c1ccc(C3CCCCC3)c(=O)n1C2,-5%[87.6 µM],-27%[87.6 µM],40µM*,10
SMILES,SNCA expr inh,SNCA viab count,KDM5B inh,IP6K1 inh
O=C(NC1CCCCC1)N1C[C@@H]2C[C@H](C1)c1ccc(C3CCCCC3)c(=O)n1C2,13%[87.6 µM],-8%[87.6 µM],40µM*,9
Cc1ccccc1-c1ccc2n(c1=O)C[C@H]1C[C@@H]2CN(C(=O)c2ccc(F)cc2)C1,5%[87.6 µM],-5%[87.6 µM],35µM*,1
COC1CC(OC2CCC3(C=O)C(CCC4C3CCC3(C)C(C5=CC(=O)OC5)CCC43O)C2)OC(C)C1OC1OC(CO)C(O)C(O)C1O (centres undefined),.,-12%[23.9 µM],.,22
Ic1ccccc1CNC1C2CCN(CC2)C1C(c1ccccc1)c1ccccc1 (centres undefined),?,22µM*,.,.
Cc1nc(-c2cccs2)cc([C@H]2CN3CC[C@H]2C[C@@H]3COC(=O)Nc2ccc(C(C)C)cc2)n1,?,?,?,-8
CCc1cnc(N2CCC3(CC2)C(=O)Nc2cc(Oc4ccccc4)c(OC)cc23)nc1,?,-13%[87.6 µM],32µM*,-14
CC(C)=CCC[C@]1(C)C=Cc2c(O)c3c(c(CC=C(C)C)c2O1)O[C@]12C(=C[C@@H]4CC1C(C)(C)O[C@@]2(C/C=C(/C)C(=O)O)C4=O)C3=O,.,1.9µM*,.,-25*
COc1cc2c(cc1Oc1cccc(N(C)C)c1)NC(=O)C21CCN(c2ncc(F)cn2)CC1,-10%,-7%,32µM*,-23
COC1CC(O[C@H]2CC[C@]3(C=O)C4CC[C@]5(C)[C@@H](C6=CC(=O)OC6)CC[C@]5(O)[C@@H]4CC[C@@H]3C2)OC(C)C1O[C@@H]1O[C@H](CO)[C@@H](O[C@@H]2O[C@H](CO)[C@@H](O)[C@H](O)[C@H]2O)[C@H](O)[C@H]1O (some centres undefined),.,5.7µM*,.,8
COc1cc2c(cc1OCc1ccncc1)NC(=O)C21CCN(c2ccccn2)CC1,1%[87.6 µM],-16%[87.6 µM],28µM*,-11
O=C(c1ccccc1)N1C[C@@H]2C[C@H](C1)c1ccc(-c3ccc(Cl)cc3)c(=O)n1C2,29%[87.6 µM],-18%[87.6 µM],i,-4
OCC1CN(C2CCC2)CC12CCN(Cc1cccnc1)CC2 (centres undefined),1%,-2%[12.5 µM],?,11
CCOC(=O)[C@H]1CN(C(=O)CC2CCCC2)[C@]2(C)C(=O)Nc3ccccc3[C@H]12,7%[25.6 µM],3%[23.9 µM],.,4
CSCC(=O)Nc1ccc2n(c1=O)C[C@H]1C[C@@H]2CN(C(=O)COc2ccccc2)C1,20%[87.6 µM],5%[87.6 µM],?,-10
O=C(Nc1ccc2n(c1=O)C[C@H]1C[C@@H]2CN(C(=O)NC2CCCCC2)C1)c1ccccn1,-27%,-22%,i,-12
C[C@@]12OC(=O)[C@]1([C@@H](O)[C@@H]1C=CCCC1)NC(=O)[C@H]2CCCl,0.14µM*,?,.,.
CCCS(=O)(=O)Nc1ccc(=O)n2c1[C@@H]1C[C@@H](CN(C(=O)COc3ccccc3)C1)C2,-7%,8%,32µM*,14
COC1CC(O[C@H]2CC[C@]3(C)C4CC[C@]5(C)[C@@H](C6=CC(=O)OC6)[C@@H](OC(C)=O)C[C@]5(O)C4CC[C@@H]3C2)OC(C)C1O[C@@H]1O[C@H](CO)[C@@H](O)[C@H](O)[C@H]1O (some centres undefined),.,-36%[23.9 µM],.,12
O=C(Nc1ccc2n(c1=O)C[C@H]1C[C@@H]2CN(C(=O)c2ccccc2)C1)NC1CCCCC1,35%[87.6 µM],-6%[87.6 µM],35µM*,-2
Cc1ccc2c(n1)N(C)[C@H](CO)CCN(CCC(C)C)C2,12%[87.6 µM],3%[87.6 µM],32µM*,-6
COc1ccc2c(c1)CN(C)CC2c1ccc(Cl)c(Cl)c1 (centres undefined),16%,3%,.,.
